Results: the supplement of paper PMC10849652
The full data set covers some 7,900 targets. This sample favours those with a hit. About 0.6% of all pairs of compound and target were hits. Unmarked numbers belong to inactive results.

What was measured:
Assay in all cases: log2 fold change, soluble protein after heating vs DMSO (PISA); higher = thermal stabilisation; K562 cells, 10 uM, 30 min; active = over 0.2 and 3.5 SD of the protein, either way, in both replicates (recomputed)
erlotinib = compound: C#Cc1cccc(Nc2ncnc3cc(OCCOC)c(OCCOC)cc23)c1 [erlotinib]
Summary of the method: (§1)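 Soluble protein was quantified by TMTpro 16plex LC-MS/MS after channel sums were equalised. It was obtained as the supernatant after 21,000xg for 90 min from pooled aliquots of K562 cells (2×10^6 cells/mL, 10 μM compound, 30 min) heated for 3 min across 48°C-58°C and extracted in PBS with 0.5% NP-40 at 4°C. Thermal stability values are relative to control samples and come from duplicates. They are given as log2 fold changes.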

[1] = compound: C/C(=N\NC(=O)C1=CC(=CC=C1)S(=O)(=O)N2CCOCC2)/C3=C(C=CC(=C3)Cl)O
Summary of the method: as §1

[2] = compound: C1=CC(=C(C=C1Cl)C2=NC3=NC=CN=C3C(=N2)NC4=CC=NC=C4)F
Summary of the method: as §1

[3] = compound: C1=CC(=CC=C1C2=NC3=C(N2)C=C(C=C3)C(=O)N)OC4=CC=C(C=C4)Cl
Summary of the method: as §1

[4] = compound: C1=CC2=C(C=CC(=C2)/C=C\3/C(=O)NC(=NCC4=CC=CS4)S3)N=C1
Summary of the method: as §1

[5] = compound: C1=CC2=NC=CN=C2C=C1/C=C/3\C(=O)NC(=O)S3
Summary of the method: as §1

[6] = compound: C1=CC=C(C=C1)C2=NC(=C(N2)C3=CC=NC=C3)C4=CC(=C(C=C4)Cl)O
Summary of the method: as §1

[7] = compound: C1=CC=C2C(=C1)C3=NNC4=CC=CC(=C43)C2=O
Summary of the method: as §1

[8] = compound: C1CCN(C1)C(=O)NC2=CC=CC(=C2)NC3=NC=C(C(=N3)NCCC4=CN=CN4)Br
Summary of the method: as §1

[9] = compound: C1CN(CCC1(CC2=CC=C(C=C2)Cl)N)C3=NC=NC4=C3C=CN4
Summary of the method: as §1

IRAK-1-4 Inhibitor I = compound: C1COCCN1CCN2C3=CC=CC=C3N=C2NC(=O)C4=CC(=CC=C4)[N+](=O)[O-] [IRAK-1-4 Inhibitor I]
Summary of the method: as §1

ibrutinib = compound: C=CC(=O)N1CCC[C@@H](n2nc(-c3ccc(Oc4ccccc4)cc3)c3c(N)ncnc32)C1 [ibrutinib]
Summary of the method: as §1

[10] = compound: CC(=O)c1cnc2ccc(-c3cc(Cl)c(O)c(Cl)c3)nc2c1N[C@H]1CC[C@H](CN(C)C)CC1
Summary of the method: as §1

ralimetinib = compound: CC(C)(C)Cn1c(N)nc2ccc(-c3[nH]c(C(C)(C)C)nc3-c3ccc(F)cc3)nc21 [ralimetinib]
Summary of the method: as §1

[11] = compound: CC(C)(O)CC(=O)NCCn1ccc2ncnc(Nc3ccc(Oc4cccc(C(F)(F)F)c4)c(Cl)c3)c21
Summary of the method: as §1

[12] = compound: CC(C)C1=C2N=C(C=C(N2N=C1)NCC3=CC=CC=C3)NCCCCCCN
Summary of the method: as §1

[13] = compound: CC(C)C[C@@H](C=O)NC(=O)[C@H](CC(C)C)NC(=O)[C@H](CC(C)C)NC(=O)OCc1ccccc1
Summary of the method: as §1

pinometostat = compound: CC(C)N(C[C@H]1O[C@@H](n2cnc3c(N)ncnc32)[C@H](O)[C@@H]1O)[C@H]1C[C@@H](CCc2nc3cc(C(C)(C)C)ccc3[nH]2)C1 [pinometostat]
Summary of the method: as §1

[14] = compound: CC1=C(C(CC(=O)N1)C2=CC=C(C=C2)C(F)(F)F)C(=O)NC3=C(C=C4C(=C3)C=NN4)F
Summary of the method: as §1

[15] = compound: CC1=C(C2=C(C=C1)C(=O)C3=CC=CC=C3N2CCCN)C
Summary of the method: as §1

Sequence of UniProt Q8NBI2 (Q8NBI2 whole entry, looked up): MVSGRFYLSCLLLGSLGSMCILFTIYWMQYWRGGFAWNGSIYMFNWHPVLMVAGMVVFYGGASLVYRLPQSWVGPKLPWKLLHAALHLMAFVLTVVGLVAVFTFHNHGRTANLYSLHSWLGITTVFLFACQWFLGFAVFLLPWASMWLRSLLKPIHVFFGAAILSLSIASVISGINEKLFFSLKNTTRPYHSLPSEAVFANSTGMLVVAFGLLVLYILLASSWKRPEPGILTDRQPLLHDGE
Sequence of UniProt Q8NDI1 (Q8NDI1 whole entry, looked up): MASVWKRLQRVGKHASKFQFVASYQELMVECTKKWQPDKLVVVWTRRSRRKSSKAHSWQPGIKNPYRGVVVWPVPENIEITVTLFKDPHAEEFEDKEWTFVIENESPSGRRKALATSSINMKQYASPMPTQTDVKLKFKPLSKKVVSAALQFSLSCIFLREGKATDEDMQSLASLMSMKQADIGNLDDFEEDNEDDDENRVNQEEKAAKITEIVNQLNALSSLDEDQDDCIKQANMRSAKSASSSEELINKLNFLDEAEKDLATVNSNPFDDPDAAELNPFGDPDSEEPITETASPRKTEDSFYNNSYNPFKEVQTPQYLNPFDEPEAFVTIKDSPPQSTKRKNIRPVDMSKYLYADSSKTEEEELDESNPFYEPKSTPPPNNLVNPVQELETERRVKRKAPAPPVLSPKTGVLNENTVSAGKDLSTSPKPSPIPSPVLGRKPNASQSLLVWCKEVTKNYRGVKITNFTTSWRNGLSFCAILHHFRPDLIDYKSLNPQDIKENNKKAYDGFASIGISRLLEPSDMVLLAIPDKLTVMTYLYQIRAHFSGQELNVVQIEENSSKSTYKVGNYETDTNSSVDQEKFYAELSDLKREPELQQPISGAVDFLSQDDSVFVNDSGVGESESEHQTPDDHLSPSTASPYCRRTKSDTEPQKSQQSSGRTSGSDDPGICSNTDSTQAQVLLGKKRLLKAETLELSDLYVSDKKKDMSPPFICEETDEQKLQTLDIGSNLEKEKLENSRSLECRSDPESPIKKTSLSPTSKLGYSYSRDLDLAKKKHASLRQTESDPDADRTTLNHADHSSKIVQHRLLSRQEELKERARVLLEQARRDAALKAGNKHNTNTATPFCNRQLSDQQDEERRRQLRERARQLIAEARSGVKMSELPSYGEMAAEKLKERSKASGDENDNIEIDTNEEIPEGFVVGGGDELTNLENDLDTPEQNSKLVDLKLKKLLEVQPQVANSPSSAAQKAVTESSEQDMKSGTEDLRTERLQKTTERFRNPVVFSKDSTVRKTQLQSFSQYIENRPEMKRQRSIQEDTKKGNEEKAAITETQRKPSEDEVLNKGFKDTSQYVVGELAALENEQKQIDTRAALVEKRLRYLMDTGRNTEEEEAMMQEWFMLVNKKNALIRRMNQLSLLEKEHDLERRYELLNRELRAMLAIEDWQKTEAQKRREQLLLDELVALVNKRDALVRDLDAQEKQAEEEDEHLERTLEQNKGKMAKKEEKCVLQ
Sequence of UniProt Q96PV7 (Q96PV7 whole entry, looked up): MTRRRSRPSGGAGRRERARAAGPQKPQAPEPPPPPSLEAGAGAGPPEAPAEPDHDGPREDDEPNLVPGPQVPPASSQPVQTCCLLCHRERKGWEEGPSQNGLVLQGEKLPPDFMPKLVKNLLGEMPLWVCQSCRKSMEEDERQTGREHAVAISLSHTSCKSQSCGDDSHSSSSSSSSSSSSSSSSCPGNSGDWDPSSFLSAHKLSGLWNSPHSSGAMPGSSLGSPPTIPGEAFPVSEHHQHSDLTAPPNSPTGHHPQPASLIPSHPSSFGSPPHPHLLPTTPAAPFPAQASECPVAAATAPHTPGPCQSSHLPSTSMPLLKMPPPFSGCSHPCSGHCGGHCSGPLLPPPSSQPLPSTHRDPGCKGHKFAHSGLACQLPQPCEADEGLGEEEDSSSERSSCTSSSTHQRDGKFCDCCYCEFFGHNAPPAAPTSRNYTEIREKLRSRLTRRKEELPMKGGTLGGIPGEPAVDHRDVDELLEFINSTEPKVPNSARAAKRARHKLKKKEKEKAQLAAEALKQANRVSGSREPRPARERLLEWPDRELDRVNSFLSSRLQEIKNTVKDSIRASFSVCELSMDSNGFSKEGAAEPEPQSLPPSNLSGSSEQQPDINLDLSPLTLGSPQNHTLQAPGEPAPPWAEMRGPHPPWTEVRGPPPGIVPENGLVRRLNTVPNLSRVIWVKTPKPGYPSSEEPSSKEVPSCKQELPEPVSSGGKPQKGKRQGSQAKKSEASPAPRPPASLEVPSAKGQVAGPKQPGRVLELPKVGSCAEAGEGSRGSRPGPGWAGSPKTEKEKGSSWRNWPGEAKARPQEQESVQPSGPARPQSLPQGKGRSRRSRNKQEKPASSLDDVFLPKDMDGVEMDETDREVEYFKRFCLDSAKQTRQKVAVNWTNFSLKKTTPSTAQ
Sequence of UniProt Q8N8J7 (Q8N8J7 whole entry, looked up): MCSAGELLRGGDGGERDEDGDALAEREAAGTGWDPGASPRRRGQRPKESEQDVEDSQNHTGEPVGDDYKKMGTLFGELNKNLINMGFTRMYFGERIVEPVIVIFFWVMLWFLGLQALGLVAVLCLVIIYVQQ
Sequence of UniProt Q9NWS6 (Q9NWS6 whole entry, looked up): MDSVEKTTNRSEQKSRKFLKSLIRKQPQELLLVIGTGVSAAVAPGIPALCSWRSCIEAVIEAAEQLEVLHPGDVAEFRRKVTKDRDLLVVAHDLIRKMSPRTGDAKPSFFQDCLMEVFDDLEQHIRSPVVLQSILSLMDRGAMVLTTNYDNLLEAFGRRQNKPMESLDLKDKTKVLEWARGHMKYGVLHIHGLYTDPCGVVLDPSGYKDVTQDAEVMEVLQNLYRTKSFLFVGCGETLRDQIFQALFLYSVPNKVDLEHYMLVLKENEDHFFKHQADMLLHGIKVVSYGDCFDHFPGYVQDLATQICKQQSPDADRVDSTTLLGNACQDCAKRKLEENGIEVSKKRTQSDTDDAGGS
Sequence of UniProt Q96DF8 (Q96DF8 whole entry, looked up): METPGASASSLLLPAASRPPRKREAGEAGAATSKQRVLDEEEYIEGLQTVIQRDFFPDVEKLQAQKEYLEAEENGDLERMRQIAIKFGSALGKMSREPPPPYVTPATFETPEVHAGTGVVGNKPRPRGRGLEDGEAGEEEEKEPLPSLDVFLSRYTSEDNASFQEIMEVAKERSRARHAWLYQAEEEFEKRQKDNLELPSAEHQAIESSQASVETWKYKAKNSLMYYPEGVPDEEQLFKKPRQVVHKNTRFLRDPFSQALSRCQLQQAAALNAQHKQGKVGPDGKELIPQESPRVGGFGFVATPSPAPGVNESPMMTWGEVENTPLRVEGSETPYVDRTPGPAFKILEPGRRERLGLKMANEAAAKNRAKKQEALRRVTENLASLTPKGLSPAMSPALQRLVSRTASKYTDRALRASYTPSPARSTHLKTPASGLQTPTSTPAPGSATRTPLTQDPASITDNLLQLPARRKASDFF
Sequence of UniProt P50570 (P50570 whole entry, looked up): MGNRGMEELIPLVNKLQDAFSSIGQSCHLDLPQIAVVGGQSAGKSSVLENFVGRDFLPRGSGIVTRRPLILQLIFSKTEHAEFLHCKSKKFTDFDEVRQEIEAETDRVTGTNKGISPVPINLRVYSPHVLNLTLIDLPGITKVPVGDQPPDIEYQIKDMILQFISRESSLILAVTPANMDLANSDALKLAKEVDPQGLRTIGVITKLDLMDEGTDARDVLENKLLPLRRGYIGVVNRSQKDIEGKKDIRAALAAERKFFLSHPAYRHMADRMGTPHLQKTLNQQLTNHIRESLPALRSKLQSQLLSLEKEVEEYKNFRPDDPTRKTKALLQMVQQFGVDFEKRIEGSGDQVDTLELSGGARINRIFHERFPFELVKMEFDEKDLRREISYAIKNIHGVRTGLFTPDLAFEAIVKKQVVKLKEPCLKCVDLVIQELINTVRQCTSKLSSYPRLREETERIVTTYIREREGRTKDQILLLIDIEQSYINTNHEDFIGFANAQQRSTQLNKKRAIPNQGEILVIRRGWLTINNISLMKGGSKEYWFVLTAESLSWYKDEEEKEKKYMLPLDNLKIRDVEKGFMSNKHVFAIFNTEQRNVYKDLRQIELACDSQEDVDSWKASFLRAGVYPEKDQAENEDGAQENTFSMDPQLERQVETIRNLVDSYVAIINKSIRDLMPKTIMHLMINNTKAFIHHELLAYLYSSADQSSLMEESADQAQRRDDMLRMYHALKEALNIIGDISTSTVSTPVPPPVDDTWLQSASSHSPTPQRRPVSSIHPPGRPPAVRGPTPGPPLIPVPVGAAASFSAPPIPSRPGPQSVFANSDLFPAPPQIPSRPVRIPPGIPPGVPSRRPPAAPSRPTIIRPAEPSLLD
Sequence of UniProt Q8WV16 (Q8WV16 whole entry, looked up): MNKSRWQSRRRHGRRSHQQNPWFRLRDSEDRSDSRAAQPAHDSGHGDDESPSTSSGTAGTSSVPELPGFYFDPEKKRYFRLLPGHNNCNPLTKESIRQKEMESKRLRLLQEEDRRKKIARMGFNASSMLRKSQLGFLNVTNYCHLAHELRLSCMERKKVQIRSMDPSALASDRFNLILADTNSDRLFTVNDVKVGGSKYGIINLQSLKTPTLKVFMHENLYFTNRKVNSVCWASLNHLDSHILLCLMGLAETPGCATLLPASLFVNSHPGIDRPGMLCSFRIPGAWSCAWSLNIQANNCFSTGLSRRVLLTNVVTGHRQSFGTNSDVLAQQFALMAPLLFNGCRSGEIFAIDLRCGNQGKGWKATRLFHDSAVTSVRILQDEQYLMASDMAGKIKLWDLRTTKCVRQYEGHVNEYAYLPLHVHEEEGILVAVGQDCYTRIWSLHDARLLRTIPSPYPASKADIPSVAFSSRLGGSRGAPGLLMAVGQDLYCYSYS
Sequence of UniProt Q6P3W2 (Q6P3W2 whole entry, looked up): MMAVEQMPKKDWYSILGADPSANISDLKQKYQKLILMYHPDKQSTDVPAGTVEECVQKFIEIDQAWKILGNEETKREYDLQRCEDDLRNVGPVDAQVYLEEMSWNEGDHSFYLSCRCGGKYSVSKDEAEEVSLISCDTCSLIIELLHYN

Target	log2 fold change (erlotinib)	log2 fold change [1]	log2 fold change [2]	log2 fold change [3]	log2 fold change [4]	log2 fold change [5]	log2 fold change [6]	log2 fold change [7]	log2 fold change [8]	log2 fold change [9]	log2 fold change (IRAK-1-4 Inhibitor I)	log2 fold change (ibrutinib)	log2 fold change [10]	log2 fold change (ralimetinib)	log2 fold change [11]	log2 fold change [12]	log2 fold change [13]	log2 fold change (pinometostat)	log2 fold change [14]	log2 fold change [15]
ESS2 (UniProt Q96DF8)	-0.057	-0.05	-0.013	0.046	-0.083	0.04	-0.055	-0.071	-0.008	0.096	0.032	0.025	0.031	-0.009	0.013	0.002	0.136	0.056	0.099	-0.021
EXOSC10 (UniProt Q01780)	1.07	-0.86 (active)	0.136	0.008	0.078	-0.101	-0.444	-0.055	0.052	0.067	0.165	0.033	0.026	-0.261	-0.01	0.213	0.247	0.059		0.076
DNM2 isoform 4 (UniProt P50570)	0.042		0.084	-0.128		0.261	-0.008				0.019	-0.074		0.005	-0.101	-0.047	-0.04	-0.063	0.007	
EPHX2 (UniProt E5RI53)			0.037			-0.082						0.085			0.071					
FAM241A (UniProt Q8N8J7)	-0.012	-0.005		0.044	-0.076	0.043	-0.014	0.012	0.016	0.045	0.011	-0.094	0.063	-0.019		-0.008	0.004	-0.029	0.059	-0.008
CYB561A3 isoform 2 (UniProt Q8NBI2)	-0.021	-0.016		0.02	-0.005	0.114	0.043	-0.034	-0.01	0.069	0.024	0.014	0.033	-0.026		-0.164	-0.019	-0.054	-0.069	-0.027
DHPS (UniProt M0R1T2)						0.099						0.124								
FAM118A (UniProt Q9NWS6)		0.005	0.098		0.083	0.089	-0.365	0.212	0.084	0.078	-0.009	0.045	-0.212	-0.21	-0.207		-0.125	-0.054	-0.006	0.014
CTNNBL1 (UniProt Q8WYA6)						-0.032						0.046								
DCAF4 (UniProt Q8WV16)			0.009				-0.15							-0.026	-0.019		-0.042		0.043	
DNAJB1 (UniProt M0R128)						-0.105			0.142	0.133		-0.077								0.111
DNAH5 (UniProt Q8TE73)	0.014		0.036	0.001		-0.005	-0.067		0.084	0.095	0.074	0.039		0.004	0.031	-0.09	0.009	0.055	-0.023	0.106
EHBP1 (UniProt Q8NDI1)		-0.012			0.086			0.095	-0.132	0.033			0.018							-0.003
FAM193B (UniProt Q96PV7)		-0.127	-0.311		-0.085	0.068		-0.101	-0.133	-0.483	-0.049	-0.266	-0.03		-0.05			0.112		-0.181
CWF19L2 (UniProt Q2TBE0)	0.004	0.056		0.038	0.03		-0.132	-0.014	0.017	-0.04	0.029		-0.075	0.014		0.184	0.02	0.098		0.106
DDB1 isoform 2 (UniProt Q16531)			0.017			0.205						-0.034			0.078					
DHRS13 (UniProt Q6UX07)	0.014	0.043		-0.006	0.037		0.073	0.047	-0.009	0.065	-0.275		-0.051	0.035		-0.007	0.144	0.224	-0.168	-0.085
DNAJC24 (UniProt Q6P3W2)	-0.114		0.123	0.062		-0.053	-0.084		-0.047	-0.158	-0.035	0.011		0.058	0.026	-0.037	0.058	-0.019	0.062	-0.023
